# Measurements taken from PubChem BioAssay.
# Counter-ions that a name gives are not always drawn. Values without a mark were called inactive. The rule behind the calls is not given here. Residues, ends and D or L forms follow the SMILES beside them. *: point of attachment. Tfa = O=C(C(F)(F)F)*
# Tested on: Aerobactin synthetase IucA (Klebsiella pneumoniae hvKP1)
# Test: Biochemical IucA enzyme inhibition primary screen of the Spectrum library (AID 1346200);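 note: 100% = wells without compound and 0% = wells lacking enzyme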
# Settings: malachite green pyrophosphate, A620, at 8 µM, active compounds read low
row,SMILES,activity remaining
1,C=CC(C1=CC(=O)C(OC)=CC1=O)c1ccccc1 (stereo not given),113%
2,COC(=O)C[C@H]1C(C)(C)C2(O)OC34CC2C(=O)[C@]1(C)C3CC[C@]1(C)C4=CC(=O)O[C@H]1c1ccoc1 (stereo not given in full),105%
3,CN1CCN(CCC=C2c3ccccc3Sc3ccc(S(=O)(=O)N(C)C)cc32)CC1,116%
4,COc1cc(CNC(=O)CCCC/C=C/C(C)C)ccc1O,109%
5,C[C@]12CCC3C(CC[C@H]4C[C@H](OS(=O)(=O)O)CC[C@]34C)C1CCC2=O (stereo not given in full),102%
6,CN(C)C(=O)Nc1ccc(Cl)c(Cl)c1,109%
7,COc1cc([C@@H]2c3cc4c(cc3[C@H](O)[C@H]3COC(=O)[C@@H]23)OCO4)cc(OC)c1OC,82.7%
8,CCCCCN=C(N)N/N=C/c1c[nH]c2ccc(OC)cc12,108%
9,C=C1C(=O)[C@]23[C@H](O)[C@H]1CC[C@H]2[C@@]12COC3(O)[C@H](O)[C@@H]1C(C)(C)CC[C@@H]2O,98.4%
10,CC(C)(C)NC[C@H](O)c1ccc(O)c(CO)c1,112%
11,O=C(O)c1c2ccccc2cc2ccccc12,116%
12,CC(=O)O[C@H]1C[C@@H](OC(C)=O)C(C)(C)C2C[C@@H](O)[C@]3(C)C(CC[C@@]4(C)[C@H](c5ccoc5)OC(=O)[C@H]5O[C@]543)[C@]21C (stereo not given in full),94.5%
13,CC1=C(C(=O)O)N2C(=O)[C@@H](NC(=O)[C@H](N)C3=CCC=CC3)C2SC1 (stereo not given in full),103%
14,O=C1CC(c2ccccc2)Oc2ccccc21 (stereo not given),125%
15,Cc1cc(-c2ccccc2)nnc1NCCN1CCOCC1,110%
16,CC(=O)Oc1cccc(C(=O)O)c1OC(C)=O,120%
17,CC[C@H]1OC(=O)[C@H](C)[C@@H](O[C@H]2C[C@@](C)(OC)[C@@H](O)[C@H](C)O2)[C@H](C)[C@@H](O[C@@H]2O[C@H](C)C[C@H](N(C)C)[C@H]2O)[C@](C)(O)C[C@@H](C)C(=O)[C@H](C)[C@@H](O)[C@]1(C)O,117%
18,O=C(O)CN1C(=O)c2cccc3cccc(c23)C1=O,111%
19,COc1cc(O)c2c(=O)c(O)c(-c3ccc(O)c(O)c3)oc2c1,103%
20,Nc1c2ccccc2nc2ccccc12,118%

row,SMILES,activity remaining
1,Oc1ccc2c(c1)OCC1c3cc4c(cc3OC21)OCO4 (stereo not given),87.4%
2,O=c1oc2cc(O)ccc2s1,110%
3,COc1cc(OC)c2c(=O)c(-c3ccc4c(c3)OCO4)coc2c1,98%
4,CC1(C)C(=O)C=C[C@@]2(C)C1CC(=O)[C@@]1(C)C3=CC(=O)O[C@@H](c4ccoc4)[C@]3(C)CCC12 (stereo not given in full),107%
5,CCc1ccc2c(O)c3c(cc2c1C(=O)OC)C(=O)c1c(O)ccc(O)c1C3=O,115%
6,OC(Cn1cncn1)(Cn1cncn1)c1ccc(F)cc1F,105%
7,COc1ccc2c(C)cc(=O)oc2c1,92.2%
8,CC(=O)[C@@]1(O)CCC2C3C[C@H](C)C4=CC(=O)C=CC4(C)[C@@]3(F)[C@@H](O)C[C@@]21C (stereo not given in full),114%
9,S=c1ccss1,84.5%
10,COc1cc(O)c2c(=O)cc(-c3ccc(OC)c(-c4c(O)cc(O)c5c(=O)cc(-c6ccc(O)cc6)oc45)c3)oc2c1,118%
11,CC1(C)C=Cc2cc3ccc(=O)oc3cc2O1,119%
12,NC(=O)c1ccc([N+](=O)[O-])cc1Cl,107%
13,Cc1ccc(-c2cc(C(F)(F)F)nn2-c2ccc(S(N)(=O)=O)cc2)cc1,95%
14,CC1CCCC(C)N1NC(=O)c1ccc(Cl)c(S(N)(=O)=O)c1 (stereo not given),121%
15,C[C@@H]1O[C@@H](O[C@H]2[C@H](Oc3cc(O)c4c(=O)cc(-c5ccc(O)cc5)oc4c3)O[C@H](CO)[C@@H](O)[C@@H]2O)[C@H](O)[C@H](O)[C@H]1O,90.6%
16,Clc1ccccc1CN1CCc2sccc2C1,109%
17,CC(C)C(NC(=O)C(Cc1ccc(O)cc1)NC(=O)C(NC(=O)C(F)(F)F)C(C)C)C(=O)O (stereo not drawn) (Tfa-Val-Tyr-Val-OH; configuration not given here),105%
18,COc1c(O)cc2oc3cc(O)c(CC=C(C)C)c(O)c3c(=O)c2c1CC=C(C)C,93%
19,COc1ccccc1OCC(O)COC(N)=O (stereo not given),108%
20,CC(=O)/C=C\[C@@H]1[C@@]2(C)CCCC(C)(C)C2CC[C@@]1(C)O (stereo not given in full),95.5%
